According to paper PMC8384837, “Expanding the binding specificity for RNA recognition by a PUF domain”:
Residue numbers refer to the chain shown, from its start.

Columns and labels:
Assay in all cases: yeast three-hybrid, YBZ-1, SC-Leu-His + 0.5 mM 3-AT, 4 days
Details in all cases: tags: N-Gal4 AD-HA kept; label: inside an RPR1-promoter hybrid RNA with tandem MS2 sites; ssRNA
PUM1 PUF domain R4-FNC = PUM1 PUF domain R4-FNC (Homo sapiens, UniProt Q14671 828-1176, N971F;H972N;Q975C)
Procedure, shortened: (§1)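 Sequencing with Illumina followed PCR amplification of the repeat regions from transformants grown four days on SC-Leu (input) or SC-Leu-His + 0.5 mM 3-AT (selection). The transformants were strain YBZ-1 with a LexA–MS2 coat fusion and a HIS3 reporter, carrying Pumilio-1 PUF domain libraries and matching RNA elements. The interaction score is the log change in variant frequency from input to selection, computed in log2 with a pseudocount of 1 for absent variants.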

PUM1 PUF domain R4-PFL = PUM1 PUF domain R4-PFL (Homo sapiens, UniProt Q14671 828-1176, N971P;H972F;Q975L)
Procedure, shortened: as §1

PUM1 PUF domain R4-SHS = PUM1 PUF domain R4-SHS (Homo sapiens, UniProt Q14671 828-1176, N971S;Q975S)
Procedure, shortened: as §1

PUM1 PUF domain R4-SNI = PUM1 PUF domain R4-SNI (Homo sapiens, UniProt Q14671 828-1176, N971S;H972N;Q975I)
Procedure, shortened: as §1

PUM1 PUF domain R4-SPY = PUM1 PUF domain R4-SPY (Homo sapiens, UniProt Q14671 828-1176, N971S;H972P;Q975Y)
Procedure, shortened: as §1

PUM1 PUF domain R7-ARR = PUM1 PUF domain R7-ARR (Homo sapiens, UniProt Q14671 828-1176, S1079A;N1080R;E1083R)
Procedure, shortened: as §1

PUM1 PUF domain R7-EPG = PUM1 PUF domain R7-EPG (Homo sapiens, UniProt Q14671 828-1176, S1079E;N1080P;E1083G)
Procedure, shortened: as §1

PUM1 PUF domain R6-GWE = molecular target: T1, PUM1 PUF domain R6-GWE (Homo sapiens, UniProt Q14671 828-1176, N1043G;Y1044W;Q1047E)
T1 sequence: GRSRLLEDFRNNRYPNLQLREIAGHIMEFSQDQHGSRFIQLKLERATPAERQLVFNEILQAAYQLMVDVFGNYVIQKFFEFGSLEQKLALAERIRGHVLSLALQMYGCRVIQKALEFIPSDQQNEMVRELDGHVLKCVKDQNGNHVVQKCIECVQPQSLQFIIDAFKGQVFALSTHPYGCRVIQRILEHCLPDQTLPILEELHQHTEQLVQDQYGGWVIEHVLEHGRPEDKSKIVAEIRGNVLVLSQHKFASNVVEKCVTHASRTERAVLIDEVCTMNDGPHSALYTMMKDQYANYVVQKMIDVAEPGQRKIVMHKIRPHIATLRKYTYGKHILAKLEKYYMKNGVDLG
Procedure, shortened: as §1

PUM1 PUF domain R3-SAE = PUM1 PUF domain R3-SAE (Homo sapiens, UniProt Q14671 828-1176, C935S;R936A;Q939E)
Procedure, shortened: as §1

PUM1 PUF domain R3-RSG = PUM1 PUF domain R3-RSG (Homo sapiens, UniProt Q14671 828-1176, C935R;R936S;Q939G)
Procedure, shortened: as §1

PUM1 PUF domain R2-DWC = PUM1 PUF domain R2-DWC (Homo sapiens, UniProt Q14671 828-1176, N899D;Y900W;Q903C)
Procedure, shortened: as §1

PUM1 PUF domain R8-RFY = PUM1 PUF domain R8-RFY (Homo sapiens, UniProt Q14671 828-1176, N1122R;Y1123F;Q1126Y)
Procedure, shortened: as §1

PUM1 PUF domain R6-IFC = molecular target: T2, PUM1 PUF domain R6-IFC (Homo sapiens, UniProt Q14671 828-1176, N1043I;Y1044F;Q1047C)
T2 sequence: T1 sequence with G216I, W217F, E220C
Procedure, shortened: as §1

PUM1 PUF domain R5-HCR = PUM1 PUF domain R5-HCR (Homo sapiens, UniProt Q14671 828-1176, C1007H;R1008C;Q1011R)
Procedure, shortened: as §1

PUM1 PUF domain R5-QRD = PUM1 PUF domain R5-QRD (Homo sapiens, UniProt Q14671 828-1176, C1007Q;Q1011D)
Procedure, shortened: as §1

PUM1 PUF domain R5-LFR = PUM1 PUF domain R5-LFR (Homo sapiens, UniProt Q14671 828-1176, C1007L;R1008F;Q1011R)
Procedure, shortened: as §1

PUM1 PUF domain R6-CFK = molecular target: T3, PUM1 PUF domain R6-CFK (Homo sapiens, UniProt Q14671 828-1176, N1043C;Y1044F;Q1047K)
T3 sequence: T1 sequence with G216C, W217F, E220K
Procedure, shortened: as §1

PUM1 PUF domain R4-ALC = PUM1 PUF domain R4-ALC (Homo sapiens, UniProt Q14671 828-1176, N971A;H972L;Q975C)
Procedure, shortened: as §1

Sequence: GGCUAGAACUAGUGGAUCCCCCGGCGCCCGGCGGCUCGAGCCCGGGUAAGUGUAUAUAGUCUGCAUGCCGCCGGGCGCCAUGCCUGCAGGUCGACUCUAGAAAACAUG
- binding signal (PUM1 PUF domain R4-FNC): 3.02 log2 enrichment (interaction score)
- binding signal (PUM1 PUF domain R4-PFL): 4.21 log2 enrichment (interaction score)
- binding signal (PUM1 PUF domain R4-SHS): 6.15 log2 enrichment (interaction score)
- binding signal (PUM1 PUF domain R4-SNI): 3.45 log2 enrichment (interaction score)
- binding signal (PUM1 PUF domain R4-SPY): 1.88 log2 enrichment (interaction score)

Sequence: GGCUAGAACUAGUGGAUCCCCCGGCGCCCGGCGGCUCGAGCCCGGGUAAGUUUAAAUAGUCUGCAUGCCGCCGGGCGCCAUGCCUGCAGGUCGACUCUAGAAAACAUG
- binding signal (PUM1 PUF domain R7-ARR): 3.69 log2 enrichment (interaction score)
- binding signal (PUM1 PUF domain R7-EPG): 3.69 log2 enrichment (interaction score)

Sequence: GGCUAGAACUAGUGGAUCCCCCGGCGCCCGGCGGCUCGAGCCCGGGUAAGUCUAAAUAGUCUGCAUGCCGCCGGGCGCCAUGCCUGCAGGUCGACUCUAGAAAACAUG
- binding signal (PUM1 PUF domain R7-ARR): 3.14 log2 enrichment (interaction score)

Sequence: GGCUAGAACUAGUGGAUCCCCCGGCGCCCGGCGGCUCGAGCCCGGGUAAGUGGAAAUAGUCUGCAUGCCGCCGGGCGCCAUGCCUGCAGGUCGACUCUAGAAAACAUG
- binding signal (PUM1 PUF domain R6-GWE): 5.02 log2 enrichment (interaction score)

Sequence: GGCUAGAACUAGUGGAUCCCCCGGCGCCCGGCGGCUCGAGCCCGGGUAAGUGUAAGUAGUCUGCAUGCCGCCGGGCGCCAUGCCUGCAGGUCGACUCUAGAAAACAUG
- binding signal (PUM1 PUF domain R3-SAE): 4.99 log2 enrichment (interaction score)
- binding signal (PUM1 PUF domain R3-RSG): 1.02 log2 enrichment (interaction score)

Sequence: GGCUAGAACUAGUGGAUCCCCCGGCGCCCGGCGGCUCGAGCCCGGGUAAGUGUAAAAAGUCUGCAUGCCGCCGGGCGCCAUGCCUGCAGGUCGACUCUAGAAAACAUG
- binding signal (PUM1 PUF domain R2-DWC): 7.69 log2 enrichment (interaction score)

Sequence: GGCUAGAACUAGUGGAUCCCCCGGCGCCCGGCGGCUCGAGCCCGGGUAAGCGUAAAUAGUCUGCAUGCCGCCGGGCGCCAUGCCUGCAGGUCGACUCUAGAAAACAUG
- binding signal (PUM1 PUF domain R8-RFY): 5.49 log2 enrichment (interaction score)

Sequence: GGCUAGAACUAGUGGAUCCCCCGGCGCCCGGCGGCUCGAGCCCGGGUAAGUGAAAAUAGUCUGCAUGCCGCCGGGCGCCAUGCCUGCAGGUCGACUCUAGAAAACAUG
- binding signal (PUM1 PUF domain R6-IFC): 5.44 log2 enrichment (interaction score)

Sequence: GGCUAGAACUAGUGGAUCCCCCGGCGCCCGGCGGCUCGAGCCCGGGUAAGUGUACAUAGUCUGCAUGCCGCCGGGCGCCAUGCCUGCAGGUCGACUCUAGAAAACAUG
- binding signal (PUM1 PUF domain R4-SNI): 2.5 log2 enrichment (interaction score)

Sequence: GGCUAGAACUAGUGGAUCCCCCGGCGCCCGGCGGCUCGAGCCCGGGUAAGUGUUAAUAGUCUGCAUGCCGCCGGGCGCCAUGCCUGCAGGUCGACUCUAGAAAACAUG
- binding signal (PUM1 PUF domain R5-HCR): 2.43 log2 enrichment (interaction score)

Sequence: GGCUAGAACUAGUGGAUCCCCCGGCGCCCGGCGGCUCGAGCCCGGGUAAGUGUCAAUAGUCUGCAUGCCGCCGGGCGCCAUGCCUGCAGGUCGACUCUAGAAAACAUG
- binding signal (PUM1 PUF domain R5-HCR): 2.3 log2 enrichment (interaction score)

Sequence: GGCUAGAACUAGUGGAUCCCCCGGCGCCCGGCGGCUCGAGCCCGGGUAAGUGUGAAUAGUCUGCAUGCCGCCGGGCGCCAUGCCUGCAGGUCGACUCUAGAAAACAUG
- binding signal (PUM1 PUF domain R5-QRD): 5.16 log2 enrichment (interaction score)

Sequence: GGCUAGAACUAGUGGAUCCCCCGGCGCCCGGCGGCUCGAGCCCGGGUAAGUGUAAAUAGUCUGCAUGCCGCCGGGCGCCAUGCCUGCAGGUCGACUCUAGAAAACAUG
- binding signal (PUM1 PUF domain R5-LFR): 2.2 log2 enrichment (interaction score)
- binding signal (PUM1 PUF domain R6-CFK): 3.27 log2 enrichment (interaction score)
- binding signal (PUM1 PUF domain R4-ALC): 3.15 log2 enrichment (interaction score)
- binding signal (PUM1 PUF domain R4-SPY): 3.88 log2 enrichment (interaction score)

Sequence: GGCUAGAACUAGUGGAUCCCCCGGCGCCCGGCGGCUCGAGCCCGGGUAAGUGUAAUUAGUCUGCAUGCCGCCGGGCGCCAUGCCUGCAGGUCGACUCUAGAAAACAUG
- binding signal (PUM1 PUF domain R3-RSG): 3.59 log2 enrichment (interaction score)
